# In PubChem BioAssay (NCI):
# Several values for one entry are separate records, joined by “and”; a condition that tells them apart may be missing. Equal entries are not always repeated. About 83,000 compounds went through this panel and 20% of them were active in at least one assay; those are over-represented in the sample as a whole.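 Treatment: one concentration, 48 hours, 96-well format. Scoring: percent growth, with anything below 10 considered active.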 Activity calls are given as the source filed them.
# How the values were obtained:
# Test in all cases: NCI-60 one-dose screen, 48 h (100 = growth as untreated, 0 = no growth, -100 = all killed)
# NCI-H226 lung = settings: 10 µM
# NCI-H322M lung = settings: 10 µM
# HOP-62 NSCLC = settings: 10 µM
# NCI-H460 lung = settings: 10 µM
# A549/ATCC NSCLC = settings: 10 µM
# 786-0 renal = settings: 10 µM
# COLO 205 colon = settings: 10 µM
# DU-145 prostate = settings: 10 µM
# SF-268 CNS = settings: 10 µM
# SF-295 CNS = settings: 10 µM
# SF-539 CNS = settings: 10 µM
# HCT-15 colon = settings: 10 µM
# HT29 colon = settings: 10 µM
# SNB-75 CNS = settings: 10 µM
# SNB-19 CNS = settings: 10 µM
# U251 CNS = settings: 10 µM
# PC-3 prostate = settings: 10 µM
# ACHN renal = settings: 10 µM
# HL-60(TB) leukemia = settings: 10 µM unless noted
# CCRF-CEM leukemia = settings: 10 µM
Compound,growth (NCI-H226 lung),growth (NCI-H322M lung),growth (HOP-62 NSCLC),growth (NCI-H460 lung),growth (A549/ATCC NSCLC),growth (786-0 renal),growth (COLO 205 colon),growth (DU-145 prostate),growth (SF-268 CNS),growth (SF-295 CNS),growth (SF-539 CNS),growth (HCT-15 colon),growth (HT29 colon),growth (SNB-75 CNS),growth (SNB-19 CNS),growth (U251 CNS),growth (PC-3 prostate),growth (ACHN renal),growth (HL-60(TB) leukemia),growth (CCRF-CEM leukemia)
CC1=C2C(=C[C@@](C)(COS(C)(=O)=O)[C@@H]2O)C(=O)[C@](C)(O)C12CC2,-15.3% (active),4.33% (active),0.685% (active),7.36% (active),11.3% (inactive),4.19% (active),-33.7% (active),9.22% (active),5.21% (active),-2.13% (active),-26.2% (active),3.8% (active),3.64% (active),-74.6% (active),4.72% (active),7.54% (active),6.69% (active),-0.611% (active),-9.62% (active),11% (inactive)
C=C1[C@@H](C)C2[C@H](Cc3ccccc3)NC(=O)[C@]23[C@H](OC(C)=O)/C=C/[C@@](C)(O)C(=O)[C@@H](C)C/C=C/[C@H]3[C@@H]1O (stereo not given in full),53.4% (inactive),87.9% (inactive),9.38% (active),26.3% (inactive),22.7% (inactive),28.8% (inactive),35% (inactive),48% (inactive),34.5% (inactive),51.4% (inactive),24% (inactive),45.8% (inactive),11.8% (inactive),-10.7% (active),50.4% (inactive),29.1% (inactive),69.4% (inactive),41.9% (inactive),31.7% (inactive),48.7% (inactive)
CC1=C(CN(O)C(N)=O)C2=C(C)C3(CC3)[C@](C)(O)C(=O)C2=C1,105% (inactive),26.8% (inactive),11.4% (inactive),1.16% (active),0.401% (active),14.9% (inactive),-11.9% (active),10% (inactive),13.6% (inactive),0.35% (active),-1.94% (active),1.38% (active),3.85% (active),-22.2% (active),32.5% (inactive),23.8% (inactive),8.93% (active),-5.65% (active),-16.6% (active),1.19% (active)
C[C@@H]1C[C@H]2C(=O)O[C@@H](C)C(NC(=O)[C@H](Cc3cc(F)cc(F)c3)NC(=O)Nc3ccc(OS(=O)(=O)F)cc3)C(=O)N3CCC[C@H]3C(=O)N3CCO[C@H](C)[C@H]3C(=O)N[C@@H](CO)C(=O)N2C1 (stereo not given in full),-3.99% (active),54% (inactive),33% (inactive),17% (inactive),31% (inactive),42.7% (inactive),-19.1% (active),28% (inactive),33.2% (inactive),11.4% (inactive),39.5% (inactive),82.9% (inactive),34.6% (inactive),34.4% (inactive),24.2% (inactive),29.6% (inactive),19.9% (inactive),93.5% (inactive),13.3% (inactive),34.1% (inactive)
N#Cc1c(-n2c(Br)c(Br)c3cc(Br)ccc32)[nH]c2c(Br)cc(Br)cc12,-20.5% (active),0.977% (active),-50.9% (active),-2.03% (active),10.3% (inactive),-19.1% (active),-89.6% (active),17% (inactive),9.61% (active),-67% (active),6.25% (active),-27% (active),-15.1% (active),-9.71% (active),15% (inactive),2.86% (active),-8.16% (active),1.41% (active),1.07% (active),13.2% (inactive)
C/C=C/CC(C)C(O)[C@H](NC(=O)[C@@H]1CCCN1C(=O)C(C)(C)NC(=O)CCCCCCC)C(=O)N[C@@](C)(CC)C(=O)N[C@@H](CCC(N)=O)C(=O)N[C@H](CCC(N)=O)C(=O)NC(C)(C)C(=O)NC(C)(C)C(=O)N[C@@H](CCC(N)=O)C(=O)N[C@H](CC(C)C)C(=O)N[C@H](CO)CC(C)C (stereo not given in full),105% (inactive) and 6.63% (active),108% (inactive) and 70% (inactive),95.9% (inactive) and 14.5% (inactive),105% (inactive) and 13.1% (inactive),109% (inactive) and 30% (inactive),103% (inactive) and 39.8% (inactive),118% (inactive) and -46.4% (active),110% (inactive) and -35.4% (active),107% (inactive) and -8.99% (active),98.8% (inactive) and -22.2% (active),100% (inactive) and -45.7% (active),100% (inactive) and 22.1% (inactive),113% (inactive) and 37.8% (inactive),109% (inactive) and -30.3% (active),101% (inactive) and 14% (inactive),101% (inactive) and -17.8% (active),103% (inactive) and 17.3% (inactive),103% (inactive) and 32% (inactive),94.8% (inactive) and -6.76% (active),103% (inactive) and -23.3% (active)
N#Cc1nc(-c2ccccc2)oc1N1CCC(S(=O)(=O)F)CC1,98.4% (inactive),115% (inactive),95.9% (inactive),106% (inactive),102% (inactive),81.5% (inactive),114% (inactive),101% (inactive),92.3% (inactive),100% (inactive),91.1% (inactive),103% (inactive),102% (inactive),102% (inactive),98.6% (inactive),98.6% (inactive),99.3% (inactive),94.6% (inactive),98.6% (inactive),100% (inactive)
COC(=O)[C@H]1[C@@H](O)[C@@]2(O)c3c(OC)cc(OC)cc3O[C@@]2(c2ccc(OC)cc2)[C@@H]1c1ccccc1,3.03% (active),-19% (active),-11.6% (active),2.19% (active),-14.9% (active),0.303% (active),-71% (active),-9.42% (active),0.0752% (active),-14.4% (active),-25.6% (active),-3.06% (active),-34.3% (active),-6.18% (active),-4.86% (active),-5.73% (active),-7.51% (active),-23% (active),-21.8% (active),4.76% (active)
CC1=C[C@H]2O[C@@H]3C[C@@H](O)[C@](C)([C@@]2(C)CC1)[C@@]31CO1,29.9% (inactive),24.9% (inactive),15.7% (inactive),13.2% (inactive),16.2% (inactive),24.1% (inactive),3.33% (active),19.4% (inactive),29.3% (inactive),27.2% (inactive),23.9% (inactive),20.8% (inactive),11.4% (inactive),28.7% (inactive),18.9% (inactive),15.4% (inactive),31.5% (inactive),22.2% (inactive),-20.9% (active),13.8% (inactive)
COc1cc2c(O[C@@H]3OC[C@H](O)[C@H](O)[C@H]3O)c3c(c(-c4ccc5c(c4)OCO5)c2cc1OC)C(=O)OC3,80.7% (inactive),82% (inactive),59.1% (inactive),71.9% (inactive),91% (inactive),78.9% (inactive),11.6% (inactive),53.2% (inactive),66.7% (inactive),40.5% (inactive),53.6% (inactive),70.3% (inactive),38.6% (inactive),18% (inactive),97% (inactive),54.8% (inactive),67.1% (inactive),67.6% (inactive),32.6% (inactive),46.6% (inactive)
CC(=O)O[C@@H]1C[C@H]2O[C@@H]3C=C(C)CC[C@]3(C)[C@]1(C)[C@]21CO1,22.3% (inactive),18.8% (inactive),6.11% (active),6.94% (active),12.8% (inactive),7.07% (active),-61.3% (active),16.8% (inactive),15.3% (inactive),34.1% (inactive),-23.1% (active),3.87% (active),8.97% (active),29.4% (inactive),3.18% (active),5.85% (active),24.8% (inactive),23% (inactive),-33.9% (active),-3.18% (active)
CC1=C(CN(O)C(N)=O)C2=C(C)C3(CC3)[C@@](C)(O)C(=O)C2=C1,-46.8% (active),5.16% (active),-9% (active),-11.2% (active),-8.35% (active),-5.47% (active),-35.9% (active),-2.79% (active),-14.7% (active),-11.4% (active),-46.1% (active),0.564% (active),0.349% (active),-52.8% (active),16.2% (inactive),4.97% (active),2.36% (active),-14.4% (active),-28.2% (active),94.7% (inactive)
CC1=C(CCC=NNC(N)=O)C2=C(C)C3(CC3)[C@@](C)(O)C(=O)C2=C1,-41.6% (active),-16.2% (active),-55.2% (active),-29.2% (active),4.54% (active),-37.6% (active),-86.4% (active),-9.85% (active),-17.8% (active),-6.5% (active),-58.5% (active),-16.6% (active),-9.67% (active),-63.9% (active),3.45% (active),4.6% (active),1.22% (active),-10.3% (active),5.99% (active),26.6% (inactive)
C/C=C\C(=O)O[C@@H]1CC2O[C@@H]3C=C(C)C(=O)C[C@]3(C)[C@]1(C)[C@]21CO1,-20.5% (active),-11% (active),-32.6% (active),0.808% (active),-5.19% (active),-20.2% (active),-55.3% (active),-15.1% (active),0.463% (active),-18.2% (active),-31.9% (active),-5% (active),-33.4% (active),-14.8% (active),-10.5% (active),-11% (active),-2.85% (active),-28.6% (active),-47.3% (active),-12.8% (active)
